Data taken from PubChem BioAssay (NCATS).
Records with an inconclusive call do not appear. The source made the active and inactive calls. Unless noted, calls follow the shape of the full dose curve.

Key:
[1] = target: Estrogen receptor (Homo sapiens) (UniProt P03372); assay: qHTS assay for small molecule agonists of estrogen receptor alpha signaling (AID 588514);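 also: 0% = vehicle only and 100% = reference agonist; nearly all actives have a fitted effect of over 70% in size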
In short: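 Cells were plated at 5000/well, incubated 4 hrs at 37 C, dosed with compound titration series, incubated 18 hrs at 37 C, loaded with CCF4 dye for 2 hrs at RT, then fluorescence was read.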

[2] = target: Glucocorticoid receptor (Homo sapiens) (UniProt P04150); assay: qHTS assay for small molecule agonists of glucocorticoid receptor signaling (AID 588532; active = well fitted curve in the direction sought with a large enough effect in the signal ratio, with a control signal flat; the % refers to the signal ratio;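 also: 100% = dexamethasone at 0.1 µM and 0% = DMSO only wells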); conditions: HeLa MMTV-bla, beta-lactamase ratio, agonist, 18 h; activation: stronger effect = higher value, percent of dexamethasone control, DMSO zero
In short: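 Quantitative HTS using CellSensor MMTV-bla HeLa cells in charcoal/dextran-treated serum; compounds tested up to 92 uM. After 18 h at 37 C, CCF4 dye reported reporter induction.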

[3] = target: Glucocorticoid receptor (Homo sapiens) (UniProt P04150); assay: qHTS assay for small molecule antagonists of glucocorticoid receptor signaling (AID 588533; active = well fitted inhibition curve with a large enough effect in the signal ratio, with a control signal flat, not every such curve was filed as active; the % refers to the signal ratio;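 also: cells stimulated with 2 nM dexamethasone as agonist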; also: potency is read from the fitted curve at half-maximal effect)
In short: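 Antagonist-mode qHTS: compound titrations added to GRE-bla HeLa cells, then dexamethasone 2 nM final; 18 h, 37 C. CCF4 FRET fluorescence normalized to dexamethasone and DMSO; IC50 from Hill fit.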

[4] = target: Peroxisome proliferator-activated receptor delta (Homo sapiens) (UniProt Q03181); assay: qHTS assay for small molecule agonists of peroxisome proliferator-activated receptor delta signaling (AID 588534);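 also: 0% = DMSO basal wells and 100% = positive control agonist at 10 µM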
In short: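 Fluorescence from CCF4 substrate cleavage by beta-lactamase reporter, read 2 hrs at RT, measured agonist activity. Compounds were tested with 18 hrs exposure at 37 C. Concentration-response data fitted to Hill equation.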

[5] = qHTS assay for small molecule agonists of retinoid X receptor alpha signaling (AID 588544); conditions: HEK293T RXRa-UAS-bla, beta-lactamase reporter, 18 h; 530 nm emission; also: potency is read from the fitted curve at half-maximal effect;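 as to activation: 0% = DMSO basal wells and 100% = reference agonist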
[6] = target: Retinoic acid receptor RXR-alpha (Homo sapiens) (UniProt P19793); assay: as above
[7] = target: Thyroid hormone receptor beta (Homo sapiens) (UniProt P10828); assay: qHTS assay for small molecule agonists of thyroid hormone receptor beta signaling (AID 588545);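 also: 0% = DMSO only and 100% = 10 nM T3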
In short: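 TR-UAS-bla GripTite HEK 293 cells (2500/well, medium with 2% charcoal/dextran FBS) were treated in agonist mode for 18 h at 37 C, titrated. Beta-lactamase was read by CCF4 ratio after 2 h; normalized to 10 nM T3 (100%) and DMSO, Hill-fitted for EC50 and efficacy.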

[8] = qHTS assay for small molecule antagonists of retinoid X receptor alpha signaling (AID 588546; active = well fitted inhibition curve with a large enough effect in the signal ratio, with a control signal flat, not every such curve was filed as active; the % refers to the signal ratio;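 also: cells stimulated with 9-cis-retinoic acid as agonist; % is scaled to controls: 0 for no effect and ±100 for the full control effect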); conditions: HEK293T RXRa-UAS-bla, beta-lactamase ratio, antagonist mode; measured here: W530 green channel, cytotoxicity proxy
In short: (§1)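 Beta-lactamase reporter inhibition, read as CCF4 fluorescence ratio (ex 405, em 460/530 nm) after 2 h at RT. HEK293T UAS-bla cells, 2500/well, were stimulated with 9-cis-RA at 500 or 100 nM final alongside test compound for 18 h at 37 C.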

[9] = target: Retinoic acid receptor RXR-alpha (Homo sapiens) (UniProt P19793); assay: as above; conditions: HEK293T RXRa-UAS-bla, beta-lactamase ratio, antagonist mode
In short: as §1

[10] = qHTS assay for small molecule activators of the p53 signaling pathway (AID 651743; active = well fitted activation curve with a large enough effect in the signal ratio, not every such curve was filed as active; the % refers to the signal ratio; also: series mostly up to about 92 µM; % of control where 0% means no effect); conditions: HCT-116 p53RE-bla, beta-lactamase FRET ratio, 16 h; activation: stronger effect = higher value
In short: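 Read-out is fluorescence intensity from the LiveBLAzer B/G FRET substrate, added for 2 hours at room temperature after HCT-116 p53RE-bla cells had been incubated with compounds for 16 hours at 37 C.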

[11] = qHTS assay for environmental chemicals that activate the Aryl hydrocarbon Receptor (AhR) signaling pathway (AID 651777; active = well fitted curve in the direction sought with a large enough effect; an effect the other way counts as inactive or inconclusive; also: % of control where 0% means no effect; nearly all actives have a fitted effect of over 15% in size); conditions: 1A2-DRE human hepatoma cells, luciferase, 24 h; activation: stronger effect = higher value
In short: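 1A2-DRE human hepatoma reporter line; 1,200 cells/well; cmpd or DMSO 24 h, 37 C/5% CO2; One-Glo 30 min RT; luciferase lum.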

[12] = target: Peroxisome proliferator-activated receptor alpha (Homo sapiens) (UniProt Q07869); assay: qHTS assay for small molecule agonists of the peroxisome proliferator-activated receptor alpha (PPARalpha) signaling pathway (AID 651778; active = well fitted curve in the direction sought with a large enough effect; an effect the other way counts as inactive or inconclusive; also: % of control where 0% means no effect); conditions: PathHunter PPARalpha complementation, chemiluminescence, 6 h; max response: stronger effect = higher value
In short: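 Chemiluminescence from complemented enzyme reported PPARalpha activation in cells after 6 hr of compound treatment at 37 C. The detection reagent was incubated for 60 min at room temperature, and compounds were scored as agonists.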

[13] = qHTS assay for small molecule agonists of the antioxidant response element (ARE) signaling pathway measured by Nrf2-dependant transcriptional activity - cell viability counter screen (AID 720653; active = well fitted curve in the direction sought with a large enough effect in the repeat runs; an effect the other way counts as inactive or inconclusive; also: % is scaled to controls: 0 for no effect and ±100 for the full control effect); conditions: ARE-bla HepG2 viability, CellTiter-Glo ATP luminescence, 16 h; max response: stronger effect = lower value
In short: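 Cytotoxicity counter screen: intracellular ATP quantified by CellTiter-Glo luminescence in the same ARE-bla HepG2 plates, after 16 h compound exposure and a 2 h beta-lactamase substrate step.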

[14] = qHTS assay for cell viability of HEK293 cells (AID 743288; active = well fitted curve in the direction sought with a large enough effect; an effect the other way counts as inactive or inconclusive; also: nearly all actives have a fitted effect of over 50% in size; also: potency is read from the fitted curve at half-maximal effect; as to max response: % is scaled to controls: 0 for no effect and ±100 for the full control effect); conditions: ATP luminescence (CellTiter-Glo), 18 h; max response: stronger effect = lower value
In short: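 Parental HEK293 cells, 2,000 per well, preincubated at least 5 h at 37 C, then exposed to compounds in DMSO for 18 h at 37 C. Viability by CellTiter-Glo ATP luminescence after 30 min at room temperature.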

[15] = qHTS assay for cell viability of the p53RE-bla HCT-116 cell line (AID 743292; active = well fitted curve in the direction sought with a large enough effect; an effect the other way counts as inactive or inconclusive; also: % is scaled to controls: 0 for no effect and ±100 for the full control effect; nearly all actives have a fitted effect of over 55% in size)
In short: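 HCT-116 p53RE-bla cells seeded 4,000/well; 5 h at 37 C; compound (DMSO) added; 16 h at 37 C; CellTiter-Glo added, 30 min RT; luminescence read.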

[16] = target: Nuclear receptor subfamily 1 group I member 2 (Rattus norvegicus) (UniProt Q9R1A7); assay: qHTS assay for small molecule activators of the rat pregnane X receptor (rPXR) signaling pathway (AID 651751; call rule not given here; also: 0% is about no effect); conditions: rPXR reporter cells, luciferase (One-Glo), 24 h
[17] = target: Peroxisome proliferator-activated receptor gamma (Homo sapiens) (UniProt P37231); assay: qHTS assay for small molecule agonists of peroxisome proliferator-activated receptor gamma signaling (AID 588536; active = well fitted curve in the direction sought with a large enough effect in the signal ratio, with a control signal flat, not every such curve was filed as active; the % refers to the signal ratio;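 also: 0% = DMSO basal wells and 100% = rosiglitazone at 2 µM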)
In short: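 PPAR-gamma-UAS-bla HEK293 cells in medium with 1% charcoal/dextran-treated FBS were exposed to compounds for 16 h at 37 C. Beta-lactamase activity was read with CCF4 substrate (405 nm excitation, 460/530 nm emission).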

[18] = target: Vitamin D3 receptor (Homo sapiens) (UniProt P11473); assay: qHTS assay for small molecule agonists of vitamin D receptor signaling (AID 588543);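 also: 0% = DMSO basal and 100% = reference agonist control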
In short: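 VDR-UAS-bla HEK293T cells, 2000/well, 2% charcoal-stripped FBS; compound titration 16 h at 37 C; CCF4 beta-lactamase ratio read. Normalized to 50 nM 1-alpha,25-dihydroxyvitamin D3 (100%) and DMSO; Hill fit gives EC50, efficacy.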

[19] = target: Thyroid hormone receptor beta (Homo sapiens) (UniProt P10828); assay: qHTS assay for small molecule antagonists of thyroid hormone receptor beta signaling (AID 588547; active = well fitted inhibition curve with a large enough effect in the signal ratio, with a control signal flat, not every such curve was filed as active; the % refers to the signal ratio;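 also: cells stimulated with 0.4 nM T3 agonist during compound exposure; series mostly up to about 77 µM; % is scaled to controls: 0 for no effect and ±100 for the full control effect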); conditions: TR-UAS-bla HEK293, beta-lactamase ratio, antagonist mode, 18 h
In short: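 Inhibition of T3-driven (0.4nM final) beta-lactamase reporter activity was measured over 0.59 nM to 92 uM compound after 18 h at 37 C. The cells were GripTite HEK293 TR-UAS-bla in charcoal/dextran-stripped serum, with CCF4 ratio read-out and IC50 from Hill fits.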

[20] = qHTS assay for small molecule agonists of the antioxidant response element (ARE) signaling pathway measured by Nrf2-dependant transcriptional activity (AID 720636; active = well fitted curve in the direction sought with a large enough effect in the repeat runs; an effect the other way counts as inactive or inconclusive;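 also: HepG2 cells with an ARE-driven luciferase reporter; % of control where 0% means no effect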)
In short: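 Cells: ARE-luc HepG2 with Nrf2-responsive luciferase. Medium contained 1% dialyzed FBS. Compound exposure lasted 16 hr at 37 C and 5% CO2, followed by ONE-Glo luciferase detection.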

Sequence of Nuclear receptor subfamily 1 group I member 2 (Rattus norvegicus) (Q9R1A7 whole entry, looked up): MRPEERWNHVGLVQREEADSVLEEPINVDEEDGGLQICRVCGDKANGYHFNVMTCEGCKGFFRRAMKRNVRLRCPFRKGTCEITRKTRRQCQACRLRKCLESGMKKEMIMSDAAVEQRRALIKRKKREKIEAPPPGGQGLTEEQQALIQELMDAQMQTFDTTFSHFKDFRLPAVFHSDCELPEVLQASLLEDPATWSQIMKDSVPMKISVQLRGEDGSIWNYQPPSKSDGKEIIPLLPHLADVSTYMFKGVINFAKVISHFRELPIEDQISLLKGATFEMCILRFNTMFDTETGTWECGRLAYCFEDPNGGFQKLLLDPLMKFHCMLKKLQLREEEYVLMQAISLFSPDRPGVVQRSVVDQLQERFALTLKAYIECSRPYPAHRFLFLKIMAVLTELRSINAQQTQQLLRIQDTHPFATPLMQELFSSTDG
Sequence of Vitamin D3 receptor (Homo sapiens) (P11473 whole entry, looked up): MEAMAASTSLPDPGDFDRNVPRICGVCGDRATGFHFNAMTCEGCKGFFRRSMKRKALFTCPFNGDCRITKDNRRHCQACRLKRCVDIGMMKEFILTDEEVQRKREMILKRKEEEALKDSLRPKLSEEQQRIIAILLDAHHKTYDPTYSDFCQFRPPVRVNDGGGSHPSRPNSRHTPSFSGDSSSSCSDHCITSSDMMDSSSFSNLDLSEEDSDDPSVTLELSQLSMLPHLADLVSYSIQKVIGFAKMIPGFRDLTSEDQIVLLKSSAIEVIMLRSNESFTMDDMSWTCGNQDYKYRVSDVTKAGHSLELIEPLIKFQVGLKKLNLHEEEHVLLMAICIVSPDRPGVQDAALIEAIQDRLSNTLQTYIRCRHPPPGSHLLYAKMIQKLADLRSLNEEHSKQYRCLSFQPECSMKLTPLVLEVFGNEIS
Sequence of Estrogen receptor (Homo sapiens) (P03372 whole entry, looked up): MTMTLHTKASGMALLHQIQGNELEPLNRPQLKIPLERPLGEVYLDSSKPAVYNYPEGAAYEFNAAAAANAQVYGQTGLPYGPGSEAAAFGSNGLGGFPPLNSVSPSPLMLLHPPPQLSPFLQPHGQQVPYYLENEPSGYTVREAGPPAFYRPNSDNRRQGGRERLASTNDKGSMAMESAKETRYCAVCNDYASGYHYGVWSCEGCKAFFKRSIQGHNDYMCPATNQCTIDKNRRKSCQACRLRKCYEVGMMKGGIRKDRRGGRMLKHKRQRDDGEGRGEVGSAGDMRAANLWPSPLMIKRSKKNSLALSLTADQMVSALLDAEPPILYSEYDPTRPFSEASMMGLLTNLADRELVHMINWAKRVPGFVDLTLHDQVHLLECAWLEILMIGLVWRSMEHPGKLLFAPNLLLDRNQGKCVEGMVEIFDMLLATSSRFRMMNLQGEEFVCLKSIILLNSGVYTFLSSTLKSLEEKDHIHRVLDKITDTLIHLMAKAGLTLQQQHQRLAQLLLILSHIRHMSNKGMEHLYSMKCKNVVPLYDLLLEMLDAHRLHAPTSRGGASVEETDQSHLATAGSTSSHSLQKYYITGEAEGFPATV
Sequence of Peroxisome proliferator-activated receptor alpha (Homo sapiens) (Q07869 whole entry, looked up): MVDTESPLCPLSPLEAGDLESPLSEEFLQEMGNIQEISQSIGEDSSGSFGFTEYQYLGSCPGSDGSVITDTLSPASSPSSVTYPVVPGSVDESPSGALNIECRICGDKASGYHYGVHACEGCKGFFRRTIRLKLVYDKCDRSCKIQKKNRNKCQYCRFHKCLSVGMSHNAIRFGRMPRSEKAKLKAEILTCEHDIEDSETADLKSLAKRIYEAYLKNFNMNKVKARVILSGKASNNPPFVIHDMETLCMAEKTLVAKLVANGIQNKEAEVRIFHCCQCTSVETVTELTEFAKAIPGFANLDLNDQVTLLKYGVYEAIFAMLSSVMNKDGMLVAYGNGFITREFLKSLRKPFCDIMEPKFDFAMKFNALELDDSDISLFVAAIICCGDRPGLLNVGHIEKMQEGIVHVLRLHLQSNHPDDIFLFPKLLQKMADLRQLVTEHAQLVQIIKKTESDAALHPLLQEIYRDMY
Sequence of Peroxisome proliferator-activated receptor gamma (Homo sapiens) (P37231 whole entry, looked up): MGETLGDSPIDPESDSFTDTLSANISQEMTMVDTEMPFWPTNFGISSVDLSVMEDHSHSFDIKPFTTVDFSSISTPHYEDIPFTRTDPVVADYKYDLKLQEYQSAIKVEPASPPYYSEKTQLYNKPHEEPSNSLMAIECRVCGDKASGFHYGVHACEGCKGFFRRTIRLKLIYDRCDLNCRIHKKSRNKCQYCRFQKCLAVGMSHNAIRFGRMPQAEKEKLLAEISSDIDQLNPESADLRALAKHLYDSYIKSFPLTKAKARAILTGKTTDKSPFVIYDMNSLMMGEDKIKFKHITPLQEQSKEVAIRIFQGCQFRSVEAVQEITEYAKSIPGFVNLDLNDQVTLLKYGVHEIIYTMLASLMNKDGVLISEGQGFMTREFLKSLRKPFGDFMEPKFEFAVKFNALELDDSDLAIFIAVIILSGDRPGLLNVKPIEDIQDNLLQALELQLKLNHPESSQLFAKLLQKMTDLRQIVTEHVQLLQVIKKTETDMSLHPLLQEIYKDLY
Sequence of Peroxisome proliferator-activated receptor delta (Homo sapiens) (Q03181 whole entry, looked up): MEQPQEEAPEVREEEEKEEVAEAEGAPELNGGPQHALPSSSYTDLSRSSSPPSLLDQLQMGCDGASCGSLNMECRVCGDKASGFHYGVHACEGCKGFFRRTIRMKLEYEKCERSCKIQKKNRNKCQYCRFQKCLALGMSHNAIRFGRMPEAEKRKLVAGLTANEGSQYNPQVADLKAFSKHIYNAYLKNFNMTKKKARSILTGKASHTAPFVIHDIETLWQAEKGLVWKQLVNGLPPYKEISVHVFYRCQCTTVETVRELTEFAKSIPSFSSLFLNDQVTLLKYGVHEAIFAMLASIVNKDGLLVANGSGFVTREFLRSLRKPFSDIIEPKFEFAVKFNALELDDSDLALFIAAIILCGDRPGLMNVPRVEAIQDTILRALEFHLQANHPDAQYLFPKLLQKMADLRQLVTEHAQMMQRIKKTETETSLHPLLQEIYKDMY
Sequence of Thyroid hormone receptor beta (Homo sapiens) (P10828 whole entry, looked up): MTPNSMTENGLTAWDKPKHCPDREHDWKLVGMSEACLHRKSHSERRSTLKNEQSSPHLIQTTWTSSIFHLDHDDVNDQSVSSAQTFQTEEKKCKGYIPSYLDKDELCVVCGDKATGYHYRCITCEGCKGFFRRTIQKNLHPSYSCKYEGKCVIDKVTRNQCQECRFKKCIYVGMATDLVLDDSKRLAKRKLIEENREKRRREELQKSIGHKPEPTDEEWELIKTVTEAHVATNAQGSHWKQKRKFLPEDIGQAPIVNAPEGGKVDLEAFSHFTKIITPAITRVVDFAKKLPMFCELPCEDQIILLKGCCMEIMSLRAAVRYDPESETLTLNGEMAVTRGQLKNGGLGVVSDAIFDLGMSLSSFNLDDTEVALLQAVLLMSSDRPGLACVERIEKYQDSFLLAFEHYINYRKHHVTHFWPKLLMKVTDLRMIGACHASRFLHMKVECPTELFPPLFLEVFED
Sequence of Glucocorticoid receptor (Homo sapiens) (P04150 whole entry, looked up): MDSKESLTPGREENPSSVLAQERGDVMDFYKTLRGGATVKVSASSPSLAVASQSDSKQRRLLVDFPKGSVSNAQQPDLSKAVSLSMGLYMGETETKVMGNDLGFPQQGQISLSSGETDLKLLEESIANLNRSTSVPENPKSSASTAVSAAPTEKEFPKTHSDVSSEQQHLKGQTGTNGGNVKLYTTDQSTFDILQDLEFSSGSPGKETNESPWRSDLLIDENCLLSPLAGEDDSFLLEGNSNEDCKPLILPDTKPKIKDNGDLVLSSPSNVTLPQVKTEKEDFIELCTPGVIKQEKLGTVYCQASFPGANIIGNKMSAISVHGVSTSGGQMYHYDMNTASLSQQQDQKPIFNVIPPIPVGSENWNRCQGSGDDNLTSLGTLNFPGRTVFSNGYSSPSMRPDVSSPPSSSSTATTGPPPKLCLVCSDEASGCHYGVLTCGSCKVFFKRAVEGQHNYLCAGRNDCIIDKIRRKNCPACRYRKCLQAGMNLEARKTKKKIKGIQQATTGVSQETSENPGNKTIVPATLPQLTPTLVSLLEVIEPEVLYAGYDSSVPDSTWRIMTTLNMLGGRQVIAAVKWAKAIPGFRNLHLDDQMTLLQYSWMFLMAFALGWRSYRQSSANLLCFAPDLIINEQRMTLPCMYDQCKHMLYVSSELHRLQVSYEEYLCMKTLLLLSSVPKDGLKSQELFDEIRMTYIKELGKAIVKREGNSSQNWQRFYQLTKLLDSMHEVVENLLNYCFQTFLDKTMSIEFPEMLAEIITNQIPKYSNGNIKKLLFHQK
Sequence of Retinoic acid receptor RXR-alpha (Homo sapiens) (P19793 whole entry, looked up): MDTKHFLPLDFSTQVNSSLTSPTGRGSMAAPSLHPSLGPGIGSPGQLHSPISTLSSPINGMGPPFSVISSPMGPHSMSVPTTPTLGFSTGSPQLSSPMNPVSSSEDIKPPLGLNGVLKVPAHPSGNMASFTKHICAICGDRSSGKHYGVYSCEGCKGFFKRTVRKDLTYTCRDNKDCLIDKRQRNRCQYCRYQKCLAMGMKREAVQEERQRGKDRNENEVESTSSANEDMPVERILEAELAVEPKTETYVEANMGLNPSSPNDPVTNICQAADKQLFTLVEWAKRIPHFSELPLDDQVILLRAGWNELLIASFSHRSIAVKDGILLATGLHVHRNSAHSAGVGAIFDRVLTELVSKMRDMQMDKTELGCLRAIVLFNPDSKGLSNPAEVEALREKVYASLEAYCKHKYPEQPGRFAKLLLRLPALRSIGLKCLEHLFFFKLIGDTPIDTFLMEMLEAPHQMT

COC(=O)/C=C(\C)OP(=O)(OC)OC
-22.9%: max response [5]
-19.7%: max response [8]
inactive: Potency [1] | activation [2] -1.06% | Potency [3] | outcome [4] | Potency [6] | Potency [7] | max response [9] -10.3% | activation [10] -3.2% | activation [11] 0.265% | max response [12] -1.45% | max response [13] 12.7% | max response [14] -3.83% | Potency [15] | max response [16] -0.069%

CSC(=O)c1c(C(F)F)nc(C(F)(F)F)c(C(=O)SC)c1CC(C)C
-14.1%: max response [8]
inactive: Potency [1] | activation [2] -2.18% | outcome [4] | Potency [17] | outcome [18] | Potency [7] | max response [9] -15.4% | activity change % (negative = inhibition) [19] -31.5% | activation [10] -0.469% | activation [11] 1.06% | max response [12] 6.5% | Potency [20] | max response [13] -2.65% | max response [14] -16.9% | Potency [15]

CCC[CH2][Sn]([Cl])([CH2]CCC)[CH2]CCC
active: Potency [6] 0.398 µM | Potency [14] 50.1 µM
inactive: Potency [1] | activation [2] -5.41% | activation [11] 8.68% | max response [12] 2.3%
-0.857%: max response [5]

C=C(C)C(=O)OCC(CC)CCCC (stereo not given)
inactive: Potency [1] | activation [2] -12.2% | Potency [3] | Potency [17] | Potency [6] | Potency [7] | activity change % (negative = inhibition) [19] 10.1% | activation [10] -3.24% | activation [11] 1.05% | max response [12] 5.11% | Potency [20] | max response [13] -12.5% | max response [14] 2.46% | Potency [15] | max response [16] -1.07%
-20.3%: max response [5]
-12.9%: max response [8]

CCc1ccc(C(=O)NN(C(=O)c2cc(C)cc(C)c2)C(C)(C)C)cc1
inactive: Potency [1] | activation [2] -6.89% | Potency [3] | outcome [4] | outcome [18] | Potency [6] | Potency [7] | activity change % (negative = inhibition) [19] 18% | activation [10] 3.11% | activation [11] 1.38% | max response [12] -0.946% | Potency [20] | max response [13] -4.5% | max response [14] -11.8% | Potency [15]
1.33%: max response [5]

O=C(Nc1ccccc1)Nc1cnns1
inactive: Potency [1] | Potency [3] | outcome [4] | outcome [18] | Potency [7] | max response [9] -46.6% | activity change % (negative = inhibition) [19] 24.1% | activation [10] 2.3% | max response [12] 0.0118% | max response [13] -2.01% | max response [14] -16.6% | Potency [15]
1.32%: max response [8]

CC(C)(C)C(O)/C(=C\c1ccc(Cl)cc1Cl)n1cncn1 (stereo not given)
inactive: Potency [1] | Potency [7] | activity change % (negative = inhibition) [19] -35.6% | activation [11] 6.02% | max response [12] 1.97% | Potency [20] | max response [13] -10.7%
active: Potency [3] 35.5 µM

CCCCOC(=O)[C@@H](C)Oc1ccc(Oc2ccc(C#N)cc2F)cc1
13.4%: max response [8]
10.2%: max response [5]
inactive: Potency [1] | activation [2] -11.2% | Potency [3] | outcome [4] | Potency [17] | outcome [18] | Potency [6] | Potency [7] | max response [9] 12.7% | activity change % (negative = inhibition) [19] 0.16% | activation [10] -5.96% | activation [11] -2.2% | max response [12] 5.77% | Potency [20] | max response [13] -7.64% | max response [14] 2.82% | max response [16] 1.04%

Clc1ccc(C2(Cn3cncn3)CC(Br)CO2)c(Cl)c1 (stereo not given)
inactive: Potency [1] | activation [2] -0.813% | Potency [3] | outcome [4] | Potency [17] | outcome [18] | Potency [6] | Potency [7] | max response [9] -17.6% | activity change % (negative = inhibition) [19] -0.525% | activation [10] 1.75% | activation [11] 0.536% | max response [12] 0.204% | Potency [20] | max response [13] -3.86% | max response [14] -20.3% | Potency [15]
-1.33%: max response [8]
6.2%: max response [5]

N#CC(CCc1ccc(Cl)cc1)(Cn1cncn1)c1ccccc1 (stereo not given)
inactive: Potency [1] | activation [2] -4.45% | Potency [3] | outcome [18] | Potency [7] | max response [9] -64.1% | activation [10] 0.949% | activation [11] 3.22% | max response [12] -0.149% | Potency [20] | max response [13] -21.6% | max response [14] -24.7% | Potency [15]
6.94%: max response [8]

CN(C)c1nc(=O)n(C2CCCCC2)c(=O)n1C
inactive: Potency [1] | outcome [4] | Potency [17] | outcome [18] | Potency [6] | max response [9] -11.2% | activity change % (negative = inhibition) [19] -5.49% | activation [11] 0.25% | max response [12] 0.605% | Potency [20] | max response [13] 8.36% | max response [14] -6.56% | Potency [15] | max response [16] 1.22%
-2.46%: max response [8]
-8.9%: max response [5]

CCc1cc(C)cc(CC)c1-c1c(OC(=O)C(C)(C)C)n2n(c1=O)CCOCC2
inactive: Potency [1] | activation [2] -0.342% | Potency [3] | outcome [4] | Potency [17] | Potency [6] | Potency [7] | max response [9] 4.99% | activity change % (negative = inhibition) [19] -5.07% | activation [10] -4.38% | activation [11] 2.1% | max response [12] -1.33% | Potency [20] | max response [13] 0.802% | max response [14] -3.66% | max response [16] 1.04%
-12.9%: max response [5]
0.581%: max response [8]

CC(C)[C@@H](Nc1ccc(C(F)(F)F)cc1Cl)C(=O)OC(C#N)c1cccc(Oc2ccccc2)c1 (stereo not given in full)
inactive: Potency [1] | activation [2] -3.97% | Potency [3] | outcome [18] | Potency [7] | activation [11] 0.736% | max response [12] -1.14% | Potency [20] | max response [13] -3.6% | max response [14] -27.3% | Potency [15]
